In all, about 290,000 compounds went through this assay and about 3,000 (1%) were called active. Rule as the data show it: active = inhibition mostly above about 36% (no sharp cut-off); inactive = mostly below about 34%. Many of the other results were omitted from the sample, so actives are more common in it than they were.
Test: NOD1 signaling inhibitors, primary screen, cell-based, luminescence, uHTS (AID 1578);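 also: HEK-293T reporter cells stimulated with the NOD1 agonist gamma-tri-DAP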
Details: NOD1-driven NF-kB luciferase reporter cells, at 4 µM, active compounds read high

inhibition, inactive:
COc1ccc(CNCc2cc(OC)ccc2OC)cc1 -19.6%
Cn1nnnc1SCCNCc1ccccc1OCc1ccccc1Cl -12.2%
O=C(CSc1c(F)c(F)cc(F)c1F)Nc1ccc(C2SCCS2)cc1 -7.2%
CN(C)CC(CCCCC(CN(C)C)C(=O)c1ccccc1)C(=O)c1ccccc1 (stereo unspecified) -4.1%
CCOC(=O)N1CCN(C(=O)c2cn(C)c3ccc(S(=O)(=O)N4CCOCC4)cc3c2=O)CC1 -11%
CCN1C(=O)/C(=C/c2nc3ccccc3c(=O)[nH]2)c2ccccc21 21.1%
Cc1cc(-c2ccc(C)c(S(=O)(=O)NCc3ccc(OC(C)C)cc3)c2)on1 -14.2%
CCOc1cc(Br)cc(/C=C2\SC(=Nc3ccccc3)NC2=O)c1O -86.1%
Cc1ccccc1Oc1nc2ccccn2c(=O)c1/C=C(\C#N)C(=O)Nc1c(C)n(C)n(-c2ccccc2)c1=O -32.9%
Cc1[nH]nc(SCC(=O)NCc2ccc(Cl)cc2)c1[N+](=O)[O-] -33.8%
O=C(CCCn1c(=O)[nH]c2ccccc2c1=O)Nc1ccc(F)cc1 -2.3%
C=CCNC(=O)/C(C#N)=C/c1ccc(OS(=O)(=O)c2ccc(C)cc2)c(OC)c1 10%
O=C1CCN(CCCc2ccccc2)CCN1[C@H](CO)Cc1ccccc1 -31.4%
CCOC(=O)Cc1csc(SC(C)C(=O)NCC(=O)Nc2ccc(F)c(F)c2F)n1 (stereo unspecified) -36.3%
O=C(Nc1ccc(Br)cc1)c1cccc(S(=O)(=O)Nc2cnc3ccccc3c2)c1 48.2%
O=S(=O)(Nc1ccc2c(c1)CCC2)c1cccs1 11.6%
O=C1c2ccccc2N2C(=O)c3ccccc3[C@H]2N1c1ccccc1 -14.4%
COc1ccc2cnn(-c3ccc(OC(F)(F)F)cc3)c(=O)c2c1OC -0.3%
O=C(O)c1cccc(N/N=C/c2ccc(F)c(F)c2)c1 -12.4%
CCOC(=O)c1c(NC(=O)C(=O)N/N=C/c2ccc(OCC)cc2)sc2c1CCCCC2 -14.4%
C/C(=N\Nc1ccc(C(=O)O)cc1)c1ccc(Br)cc1 5%
CC(CC(=O)N(C)C1CCCCC1)S(=O)(=O)c1ccc2c(c1)NC(=O)CO2 (stereo unspecified) -10.5%
O=S(=O)(N/N=C\c1ccc2c(c1)OCO2)c1ccc(F)cc1 -7.6%
C/C(=N\O)c1ncc(C(F)(F)F)cc1Cl -23.5%
CCc1ccc(C(=O)/C=C/Nc2ccc(S(=O)(=O)Nc3cnc4ccccc4n3)cc2)cc1 4%
O=C(Nc1nc(-c2cccs2)cs1)c1ccc(Cl)s1 -18.7%
O=C(Nc1ccccc1)Nc1cccc(C(F)(F)F)c1 -33.9%
Cc1cccc(N2CCN(Cc3nc(-c4ccccc4Cl)oc3C)CC2)n1 -11.6%
COc1ccc(/C=N/Nc2ccc(C(=O)O)cc2)cc1OC -8.6%
COc1cc(C(=O)OCC(=O)Nc2ccc(F)cc2F)cc(OC)c1OC 3.5%
COc1ccc(-c2cc(NCCc3ccncc3)n3ncnc3n2)cc1 2.6%
COc1cc(S(=O)(=O)NCc2ccc3c(c2)OCO3)ccc1Cl -0.2%
CCOc1ccc2cc(/C=C/C(=O)c3ccco3)c(Cl)nc2c1 1.7%
CCc1ccc(NC(=O)CSc2nnnn2-c2cccnc2)cc1 -28.4%
Cn1cc(Br)c(C(=O)N/N=C/c2cccc(OC3CSC3)c2)n1 0.1%
Cc1ccc(C(=O)N/N=C\c2ccc([N+](=O)[O-])o2)cn1 13.2%
N#Cc1ccccc1NC(=O)CSc1nnc(-c2ccncc2)o1 4.5%
O=C(c1cccc(F)c1)N1C2C=CC(C2)C1(C(F)(F)F)C(F)(F)F (stereo unspecified) 23%
Fc1cnc(N2CCN(c3ccccc3)CC2)nc1N1CCN(c2ccccc2)CC1 43.3%
COc1c(C(=O)NC(=S)Nc2nnn(C)n2)cc2ccccc2c1Br 29.6%
Nc1nc(-c2ccc(F)cc2)cc(C(F)(F)F)n1 9.6%
O=C(Cn1ncc(Cl)c(Cl)c1=O)N1CCN(S(=O)(=O)c2ccc3ccccc3c2)CC1 48.9%
CN(C)c1ccc(NC(=O)C(=O)C2C(=O)Nc3ccccc32)cc1 (stereo unspecified) -9.3%
CC(C)NC(=O)CC(=O)N/N=C\c1ccccc1C(=O)O -33.7%
Cc1c(Cl)cccc1NC(=O)Nc1c(C)n(C)n(-c2ccccc2)c1=O -22.5%
CCN(c1ccccc1)S(=O)(=O)c1ccc2c(c1)CC(C)N2C(=O)C1CC1 (stereo unspecified) -12.9%
COc1cccc(CNCc2ccc(OC)cc2OC)c1 3.1%
CC(=O)Nc1ccc(NC(C)=C(C#N)C#N)cc1 -12.5%
COc1ccc(C(=O)NNC2=Nc3cccc4cccc2c34)cc1 11.1%
C=CCn1c(=O)c2ccc(C(=O)NCc3ccccc3)cc2n(Cc2cccc(Cl)c2)c1=O 61.7%
Cc1ccc(-n2c(-c3ccncc3)n[nH]c2=S)cc1C -5.7%
Cc1cccn2c(=O)c(C=Nc3c(C)n(C)n(-c4ccccc4)c3=O)c(N3CCCC3)nc12 -3.8%
O=c1cnc2ccccc2n1Cc1ccc(Br)cc1 -18.3%
COc1ccc(CCNC(=O)c2nnn(CC(=O)Nc3ccc(C)cc3C)c2N)cc1OC -14.4%
Cc1ccc(C(NC(=O)NCCCN2CCOCC2)=C(Cl)Cl)cc1F 34.4%
CCOc1ccc2nc(SCC(=O)N3CCCCCC3)c(C#N)cc2c1 -18.2%
C/C(=N\NC(=O)c1ccccn1)c1ccc(C(=O)O)s1 6.8%
CCOC(=O)CN1C(=O)S/C(=C/c2ccco2)C1=O -37.3%
Nn1cc(-c2ccccc2)nc1SCC(=O)NCC1CCCO1 (stereo unspecified) -25.8%
N#CN=C(c1ccccc1)c1ccccc1 -20.8%
COC(=O)c1cc(C)nc2c1C(=O)C(=O)C=C2N1CCOCC1 -6.2%
COc1ccc(-c2cc(-c3ccccc3)c(C#N)c(S(C)(=O)=O)n2)cc1 19.6%
COc1ccc(-c2c(NC(=O)c3ccco3)n(-c3ccccc3)nc(C)c2=O)cc1 -7.7%
Cc1nc2cc(NC(=O)N3CC4(C)CC3CC(C)(C)C4)ccc2n1C (stereo unspecified) -31.3%
C[n+]1c(/C=C/c2ccc(O)cc2)ccc2ccccc21 -15.4%
CCOC(=O)c1ccc(NC(=O)CN2C(=O)C(CC)SC(CC)C2=O)cc1 (stereo unspecified) -15.5%
O=C(O)c1ccc2nc(-c3ccccc3)sc2c1 26.5%
Cc1ccc(C)c(Sc2ccc(NC(=O)CCl)cc2)c1 19.3%
CC(NC(=O)CN1CCCC1)C12CC3CC(CC(C3)C1)C2 (stereo unspecified) 1.9%
CC(CN1CCOCC1)OC(=O)c1ccc(Br)cc1 (stereo unspecified) -14.8%
O=c1c(Cl)c(N2CCOCC2)cnn1-c1nc2ccccc2[nH]1 -19.5%
COCCn1nnnc1CN(Cc1cc2cc(OC)c(OC)cc2[nH]c1=O)C1CCCC1 -13.9%
CCC(=O)N1N=C(c2cccs2)CC1c1ccc(C)cc1 (stereo unspecified) 1.5%
CCOC(=O)C1=C(C(F)(F)F)Nc2ncnn2C1c1cc(OC)ccc1OC (stereo unspecified) 10.8%
CC(=O)c1c(C)[nH]c(C(=O)Nc2nc(-c3ccc(Cl)cc3)cs2)c1C 66.1%
O=C(CC1COc2ccccc2O1)Nc1ccccn1 (stereo unspecified) -29.1%
O=C(Cn1c(=O)c2cccn2c2ccccc21)Nc1ccc(F)cc1F -12.1%
CC(=O)Nc1ccc(S(=O)(=O)NCc2ccc(C)cc2)cc1 2.4%
CSc1ccc(Cl)c(C(=O)OCC(=O)N(C)CCC#N)c1 -28.1%
COc1ccc(S(=O)(=O)N(C)c2ccc(C(=O)Nc3c(C)n(C)n(-c4ccccc4)c3=O)cc2)cc1 -31.9%
Cc1ccc(NC(=O)/C(C#N)=C/c2ccccc2C(F)(F)F)cc1 -32.5%
O=S(=O)(/N=C(\Sc1ccc(Cl)cc1)c1ccccc1)c1ccccc1 3.3%
Cc1csc2ncnc(NCCc3ccccn3)c12 37%

inhibition, active:
Cc1csc(NC(=O)c2ccc(N3CCCC3=O)cc2)n1 39.5%
Nc1c(C(=O)c2ccccc2)sc(Nc2ccccc2)c1S(=O)(=O)c1ccccc1 52.2%
Cc1ccccc1C(CC(=O)c1cccs1)C(C#N)C#N (stereo unspecified) 85.2%
O=C(Nc1ccc(OC(F)(F)F)cc1)Nc1cccc([N+](=O)[O-])c1 75.1%
C/C(=N\OCc1cccc(C(=O)O)c1)c1ccc(Cl)cc1 47.4%
COc1ccc(/C=C2\Sc3ccc(C(=O)NCc4cccnc4)cc3N(C)C2=O)cc1OC 42.3%
COc1cccc(/C=N/NC(=O)CSc2cccc3cccnc23)c1 33.4%
CC(C)Cc1ccc(C(C)C(=N)N)cc1 (stereo unspecified) 43%
COc1ccc2c(CC(=O)Nc3ccccc3OC)coc2c1 57.6%
CCOC(=O)N1C/C(=C\c2ccccc2)C(=O)/C(=C/c2ccccc2)C1 41.1%
Cc1cc(C)c2nc(C(F)(F)F)c(C#N)c(N)c2c1 76.9%
Cc1cc(C(=O)COC(=O)c2ccco2)c(C)n1Cc1ccco1 45.8%
N#Cc1cc(Cl)c(NCC2CCCO2)cc1C#N (stereo unspecified) 83.4%

Reference: PubChem BioAssay AID1578 (Sanford-Burnham Center for Chemical Genomics, 2009)
